# TRHR ag – activates the human TRH receptor; 0.18% of 360,000 active; AID 493084; activation, % at 2 µM; TRHR cells, calcium flux fluo-8, FDSS agonist mode; also: 0% is about no effect
#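 TRHR-expressing cells, plated overnight in medium with 10% serum, were loaded with fluo-8 calcium dye at room temperature. After a 10 s baseline, library compound was pin-added and calcium release was recorded kinetically (ex 480/em 530) as agonist response.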
# D1 potentiator – potentiators of human D1 dopamine receptor; HEK293 TREx D1 cells, calcium flux, dopamine EC20 potentiation; AID 504651; 0.036% of 360,000 active; potentiation, % at 10 µM; in the data active = potentiation above about 30%; also: 0% is about no effect
# Target sequence (P21728 whole entry, looked up): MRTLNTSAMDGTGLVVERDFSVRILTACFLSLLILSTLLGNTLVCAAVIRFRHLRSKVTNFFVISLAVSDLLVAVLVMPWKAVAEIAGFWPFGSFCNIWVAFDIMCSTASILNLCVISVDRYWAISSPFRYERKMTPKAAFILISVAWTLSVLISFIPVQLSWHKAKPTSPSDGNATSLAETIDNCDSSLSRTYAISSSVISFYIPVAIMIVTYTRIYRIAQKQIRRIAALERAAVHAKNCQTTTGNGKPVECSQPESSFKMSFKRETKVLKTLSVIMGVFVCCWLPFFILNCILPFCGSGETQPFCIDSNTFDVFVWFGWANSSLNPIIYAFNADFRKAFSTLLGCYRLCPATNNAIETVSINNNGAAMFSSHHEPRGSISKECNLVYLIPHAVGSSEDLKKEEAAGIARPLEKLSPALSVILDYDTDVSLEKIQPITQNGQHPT
# D1 antagonist – human D1 dopamine receptor antagonism | P21728 | HEK293 TREx D1 cells, calcium flux, dopamine EC80; stronger effect = lower value | activity change, negative = inhibition, % at 10 µM | 3.2% of 360,000 active; in the data active = activity change below about -30%; also: % is scaled to controls: 0 for no effect and ±100 for the full control effect
#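 Kinetic fluorescence of a calcium dye serves as the read-out. D1-expressing Hek293 Trex cells, induced overnight at 30 C, are exposed to compound for 180 s before an EC80 dopamine addition, then read 180 s further.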
# D1 ag – activates the human D1 dopamine receptor. HEK293 T-REx D1 cells, calcium flux, agonist mode. 1% of 360,000 active. P21728. activation, % at 2 µM; also: 0% is about no effect
#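 Tetracycline-induced HEK293 TREx D1 cells, force-coupled to calcium signalling, were dye-loaded with a no-wash calcium kit. Compound was pin-added after a 10 s baseline. Fluorescence was read kinetically at 1 cycle/s for 180 s, with calcium rises flagged as agonism.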
# TRHR enhancer – TRH receptor (human) allosteric enhancement. P34981. TRHR cells, fluo-8 calcium fluorescence, EC20 TRH enhancement. enhancement, % at 2 µM. 0.66% of 360,000 active; in the data active = enhancement above about 30%; also: 0% is about no effect
#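 Enhancer read-out: after compound pinning and an initial kinetic agonist-mode read, an EC20 of TRH (10 nM final) was injected and fluo-8 calcium signal (Ex 480/Em 530) followed at 1 s/cycle for 100 cycles in TRHR-expressing cells.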
# * hit, by the source's call; / = no result shown. This is a sample that favours compounds with a hit; in the whole collection about 4.6% have one here. Rule as the data show it, unless noted: active = activation above about 30%; inactive = the rest.
SMILES,TRHR ag,D1 potentiator,D1 antagonist,D1 ag,TRHR enhancer
CC(C)(C)OC(=O)N[C@@H](C(=O)OC(C)(C)C)c1ccccc1,0.2,-6.3,-35.0*,-0.9,-4.7
CC1C/C(=C/c2ccncc2)C(=O)/C(=C/c2ccncc2)C1 (stereo unspecified),2.0,-3.2,-31.5*,5.9,-2.1
Cc1ccc(C2=NN(C(=O)C3CCCO3)C(c3ccco3)C2)cc1 (stereo unspecified),-0.5,4.2,1.6,6.3,1.0
O=C(OCCN1C(=O)c2cccc3c(N4CCOCC4)ccc(c23)C1=O)c1cccc(Cl)c1,35.1*,-3.0,23.8,82.7*,1.5
CCCN(C(=O)c1cc2c(Cl)nc3ccccc3c2s1)c1cccc(C)c1,1.2,-1.3,11.1,2.1,39.9*
CCOc1ccccc1NC(=O)Cn1cnc2sc(C)c(S(=O)(=O)N3CCC(C)CC3)c2c1=O,-0.2,2.5,2.7,2.9,-12.7
CCC(C)NC(=O)NCc1ccccc1F (stereo unspecified),-0.2,2.7,-4.7,2.2,0.5
COc1ccc(/C=C/C(=O)OCC(=O)c2c(N)n(C)c(=O)n(C)c2=O)cc1,1.7,1.4,-32.2*,13.4,12.1
O=S(=O)(c1ccc(Br)cc1)N1CCN(S(=O)(=O)c2ccc3c(c2)OCCO3)CC1,0.1,0.0,13.6,-0.2,5.0
Cn1c(C(=O)N2CCCc3ccccc32)cc2sccc21,-0.4,-7.3,-18.5,44.5*,10.1
CN(C)S(=O)(=O)N1CCC(Oc2cccc(C(=O)NC3CCCCCC3)c2)CC1,-0.2,-6.8,-31.7*,14.0,-3.5
COc1ccc(N2CCN(CC(=O)Nc3c(C)cc(C)cc3C)CC2)cc1,-0.9,-3.0,-9.3,-0.1,0.8
Cc1c(OC(C)C(=O)NC2CC(C)(C)NC(C)(C)C2)ccc2c3c(c(=O)oc12)CCC3 (stereo unspecified),0.7,-5.2,-48.9*,2.2,-0.8
O=C(O)c1ccc(CS(=O)c2cccc(C(F)(F)F)c2)o1 (stereo unspecified),0.2,-0.8,-31.7*,8.6,3.1
CCCCNc1nnc(SCC(=O)c2c[nH]c3ccccc23)s1,-0.1,3.9,5.6,1.1,-2.6
CC(=O)N1CCCc2cc(S(=O)(=O)N3CCN(c4ccc(F)cc4)CC3)ccc21,0.0,-3.6,-5.9,3.6,0.8
COc1ccc(-c2nnc(N3CCOCC3)c3ccccc23)cc1,0.2,-4.7,-8.2,1.9,38.6*
Cc1ccccc1OCC(=O)OCc1cc(=O)n2nc(C3CC3)sc2n1,0.0,-4.8,17.2,3.8,3.2
Cc1ccc(C)c(S(=O)(=O)c2nnn3c2nc(Nc2ccc(C)c(C)c2)c2sccc23)c1,-0.5,-5.0,-5.8,0.9,11.3
COc1ccc(C2(C)NC(=O)N(CC3CCCCC3)C2=O)cc1 (stereo unspecified),0.0,-5.0,-52.2*,12.0,-5.0
COc1ccc(NC(=S)NCc2cccnc2)cc1,0.1,-0.6,-30.6*,1.3,1.3
CCc1ccc(NC(=O)C2CCN(C(=O)[C@@H]3Cc4ccccc4CN3)CC2)cc1,0.9,-1.8,7.5,32.0*,-0.2
Cc1ccccc1C(=O)NC1CCN(Cc2nnnn2CCc2ccccc2)CC1,0.5,-1.2,-7.5,0.4,-2.2
Cc1ccc(-c2c(C#N)c(N)n3c(nc4ccccc43)c2C#N)cc1,4.0,-15.1,-39.4*,23.1,-6.2
CCc1ccc(NC(=O)CN(c2ccc(Cl)cc2)S(=O)(=O)c2ccsc2C(=O)OC)cc1,-1.0,0.2,-14.8,8.4,-2.4
SMILES,TRHR ag,D1 potentiator,D1 antagonist,D1 ag,TRHR enhancer
CC(C)(C)CC(C)(C)NCC(O)COc1c(F)cc(Br)cc1F (stereo unspecified),1.9,-8.1,6.7,39.4*,21.2
Cn1c(N)c(C(=O)COC(=O)/C=C/c2ccc(F)cc2)c(=O)n(C)c1=O,0.4,1.0,-4.6,8.9,0.7
Cc1nn(CCOc2cccc(Cl)c2)c(C)c1[N+](=O)[O-],1.3,-0.7,-27.5,5.6,-8.2
O=C(COC(=O)c1ccc([N+](=O)[O-])o1)Nc1cccc(S(=O)(=O)N2CCCCC2)c1,1.7,-8.3,-30.8*,9.5,1.7
COc1ccc(Oc2nc3c(c(=O)n(Cc4ccccc4Cl)c(=O)n3C)n2C)cc1,-0.4,-1.9,-22.6,4.6,-8.9
Cc1cc(N2CCOCC2)nc2ccc(NC(=O)CCC(=O)N3CCN(c4ccc(F)cc4)CC3)cc12,0.9,3.1,-10.6,-1.0,-0.9
COc1ccc(OC)c(NC(=O)CCN2CCN(CCO)CC2)c1,0.1,6.5,6.2,3.9,4.0
COc1ccccc1N1CCN(C(=O)CCS(=O)(=O)c2cc(Br)cc3c2N(C(=O)C2CC2)CC3)CC1,-1.5,-0.5,-6.4,-0.6,8.9
CCN1CN=C(NS(=O)(=O)c2ccc(C)cc2)NC1,0.2,-0.8,/,34.3*,8.5
CC(=O)Nc1ccnc(-c2cccnc2)n1,0.8,0.0,-4.0,0.1,1.2
COc1ccccc1N1CCN(c2cc(C)nc3nncn23)CC1,-0.4,3.7,2.1,-0.9,1.4
Cc1cc(C2=CC(=O)C[C@H](c3ccc4c(c3)OCO4)C2)ccc1F,0.1,-3.0,/,-0.2,-0.1
CC(=O)c1cccc(NC(=O)CN(c2cc(C)cc(C)c2)S(=O)(=O)c2c(C)noc2C)c1,-0.4,1.7,-8.3,1.4,-5.2
CCN1CCN(CCCOc2ccc(-c3ccccc3)cc2)CC1,3.7,-8.8,-34.3*,49.7*,-3.0
COCCNCC(=O)Nc1ccc(OC(F)(F)F)cc1,0.1,-2.4,-2.5,5.8,-5.8
C=C(C)C1CC=C(C)/C(=N/Nc2ccccc2[N+](=O)[O-])C1 (stereo unspecified),0.1,1.6,-8.7,2.2,2.7
CCOC(=O)C1CSC(CC(=O)Nc2ccc(Cl)c(Cl)c2)C(=O)N1 (stereo unspecified),-0.1,-8.7,-32.0*,20.2,12.7
O=C(NCCC1=CCCCC1)c1cccc(S(=O)(=O)N2CCCCC2)c1,0.6,-8.2,-38.7*,6.1,1.8
O=C(CC1C(=O)NCCN1Cc1c(F)cccc1Cl)NCCCN1CCCC1=O (stereo unspecified),0.4,1.6,-38.8*,0.6,3.7
CCN1CCN(Cc2oc(CO)cc(=O)c2O)CC1,0.3,2.5,8.4,4.0,-2.0
Cc1cc(=O)n2nc(N3CCCC(C(=O)Nc4ccc(C)c(C)c4)C3)sc2n1 (stereo unspecified),-0.7,-4.2,-59.3*,1.9,3.1
CCOC(=O)N1CCN(C(=O)c2ccc(Cl)c(S(=O)(=O)N3CCCC3)c2)CC1,-0.4,33.5*,-1.8,0.3,1.9
C=CCn1c(CCC(=O)O)ccc1-c1ccccc1,0.0,-2.0,-56.0*,2.6,-0.7
CCOC(=O)c1[nH]c(C)c(/C=N/O)c1C,-1.2,-12.5,-56.4*,1.1,1.8
COc1ccc(C)cc1NC(=O)CN1C(=O)COc2ccc(S(=O)(=O)NC3CCCC3)cc21,0.0,5.0,6.9,-1.3,-7.4
COc1ccccc1CCNC(=O)C(=O)NCC1OCCCN1S(=O)(=O)c1cc(C)ccc1C (stereo unspecified),-0.4,-7.2,1.4,5.9,-1.3

# Assay outcomes deposited in PubChem BioAssay by National Center for Advancing Translational Sciences (NCATS).
